Our source for the z-score values is PubChem BioAssay AID488969 (Vanderbilt High Throughput Screening Facility, 2010).

Each structure is given as a SMILES string. In all, about 110,000 compounds were measured (“z-score”: median about -0.1, highest 2% from about 2 on). The sample holds the highest values, similar compounds and a random draw of the others, so the mix is not that of the screen. The source made the active and inactive calls.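 How the source made its calls: active means z-score in the third read window above 3 or below -3; inactive means the rest.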 Non-standard residues stand in square brackets, D forms with d. Residues, ends and D or L forms follow the SMILES beside them. ξ: configuration not given here. *: point of attachment. Boc = CC(C)(C)OC(=O)*; ξP = O=C(O)C1CCCN1

Chain of Metabotropic glutamate receptor 8 (Rattus norvegicus) (P70579 whole entry, looked up): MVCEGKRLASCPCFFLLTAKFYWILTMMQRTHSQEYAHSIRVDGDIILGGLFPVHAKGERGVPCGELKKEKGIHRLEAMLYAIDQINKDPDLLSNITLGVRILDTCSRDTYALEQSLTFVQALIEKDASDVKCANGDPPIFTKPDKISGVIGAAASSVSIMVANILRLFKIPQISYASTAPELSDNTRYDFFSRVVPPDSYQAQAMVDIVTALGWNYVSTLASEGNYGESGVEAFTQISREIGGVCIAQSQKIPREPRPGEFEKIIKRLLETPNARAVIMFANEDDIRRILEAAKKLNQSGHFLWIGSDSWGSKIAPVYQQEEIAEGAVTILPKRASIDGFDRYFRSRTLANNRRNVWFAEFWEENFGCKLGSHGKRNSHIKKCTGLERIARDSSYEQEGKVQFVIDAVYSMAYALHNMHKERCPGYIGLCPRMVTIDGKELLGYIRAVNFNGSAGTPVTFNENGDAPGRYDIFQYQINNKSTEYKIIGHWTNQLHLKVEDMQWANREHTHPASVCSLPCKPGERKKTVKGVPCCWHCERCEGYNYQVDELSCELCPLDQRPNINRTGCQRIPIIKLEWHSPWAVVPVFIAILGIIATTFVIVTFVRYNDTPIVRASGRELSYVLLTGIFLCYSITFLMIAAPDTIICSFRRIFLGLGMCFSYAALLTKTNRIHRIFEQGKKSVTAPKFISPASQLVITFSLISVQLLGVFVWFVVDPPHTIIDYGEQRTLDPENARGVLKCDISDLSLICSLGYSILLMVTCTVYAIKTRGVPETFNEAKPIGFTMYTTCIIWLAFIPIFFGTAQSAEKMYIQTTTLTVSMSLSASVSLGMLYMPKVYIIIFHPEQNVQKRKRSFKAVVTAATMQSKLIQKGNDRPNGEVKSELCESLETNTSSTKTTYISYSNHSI

The assay addresses Metabotropic glutamate receptor 8 (Rattus norvegicus) (UniProt P70579). Kind of assay: mGluR8 Gi/Go-coupled signaling modulation – cell-based, rat, thallium flux, HTS, primary screen (AID 488969). The following applies: HEK293 rat mGluR8, GIRK (G protein-gated inwardly rectifying potassium channel) thallium flux, FluoZin2; at 10 µM; stronger effect = higher value; submaximal glutamate (EC20) added with thallium.
`COC(=O)CCc1c(C)c(C#N)c2nc3ccccc3n2c1N1CCCC1` showed a z-score of -0.478. Molecule `Cc1ccc(-c2cc(-c3ccccc3C)[nH]n2)c(O)c1` yielded a z-score of -0.115. The result for `Cc1ccc(Cl)c(NC(=S)N(CCCN2CCOCC2)Cc2ccco2)c1` reads -0.227; that for `COc1ccc(C(C)=O)cc1CN1C(=O)C(C)N(c2ccc(C)cc2)C1=O` (stereo unspecified), -0.0103; that for `O=C(CCCOc1ccccc1)Nc1nccs1`, -1.29. Then `O=c1c2cc(Br)ccc2nc(-c2cccc(C(F)(F)F)c2)n1O`, with 10.5 (active). The result for `COC(=O)CNC(=O)C1CCCN1C(=O)OC(C)(C)C` (stereo unspecified) (Boc-[ξP]-Gly-OMe) reads -0.536.

The molecule `CCOC(=O)/C(C(N)=NC(C)C)=C(\O)c1ccccc1` had a z-score of 0.0345.

Molecule `Cc1ccc(C)c(NC(=S)NNC(=O)c2ccco2)c1` displayed a z-score of -0.0706. Then `CC(=O)C1=C(O)C(=O)N(c2cccc(C(=O)O)c2)C1c1ccc(F)cc1` (stereo unspecified), with -0.153; and `Cc1ccc(NC(=O)Cn2cccc2)cc1Cl`, with 2.51.

In turn, `O=c1cc(O)nc(SCc2ccccc2)n1-c1ccc(F)cc1` gave a z-score of -0.305. Then `CCCCN1C2=C(C(=O)CCC2)C(c2ccc(Cl)c(Cl)c2)C2=C1c1ccccc1C2=O` (stereo unspecified), with -0.878; and `NC(=O)CSc1ncc(-c2ccccc2)[nH]1`, with 0.142; and `CCCn1nnnc1NCc1cccn1C`, with 1.98. As to `COc1ccc(NS(=O)(=O)c2c(C)n(C)c(=O)n(C)c2=O)cc1OC`, the z-score is -0.0428. The result for `C=CCn1c(SCC)nc2sc3c(c2c1=O)CCc1ccccc1-3` reads 0.571; that for `CCOc1ccccc1NC(=O)c1cccc(NC(=O)CC(c2ccccc2)c2ccccc2)c1`, -0.177; that for `CCN(CC)CCCn1c(C)cc2c(c1=O)C(c1ccccc1)C(C#N)=C(N)O2` (stereo unspecified), 0.538.

Take `CC(=O)N1CCN(S(=O)(=O)c2ccc(S(=O)(=O)NC3CC3)cc2)CC1`: the z-score worked out at 2.05. Then `COc1ccccc1Nc1nc(N)nc(CN2CCC(Cc3ccccc3)CC2)n1`, with 0.165. Then `O=S(=O)(c1ccc(NC(=S)Nc2ccc3c(c2)OCO3)cc1)N1CCOCC1`, with 0.154; and `O=C(c1ccco1)N1CCCC(c2ccccc2)C1` (stereo unspecified), with -0.388; and `O=C(CCc1ccccc1)N1CCN(c2ccccn2)CC1`, with -0.254. Then `Cc1cc(C)n(S(=O)(=O)c2ccc(C(C)(C)C)cc2)n1`, with -1.41; and `Cc1ccc(CN2C(=O)CCSc3ccc(Cl)cc32)cc1`, with -0.054; and `CCCOc1ccc(C(=O)NNC(=S)NC(=O)c2cc(-c3ccc(Cl)cc3)nc3ccccc23)cc1`, with -0.0891. `COCCNc1ncnc2c1cnn2-c1ccc(Cl)cc1`: the z-score was 0.0016. Then `CCOC(=O)Cc1csc(NC(=S)NC(=O)c2ccccc2C)n1`, with 9.08 (active); and `O=C1NC(=O)/C(=C\c2ccc(Sc3ccc(Cl)cc3)o2)N1`, with -0.263.

As to `COc1ccc(NC(=O)COC(=O)CC23CC4CC(CC(C4)C2)C3)c([N+](=O)[O-])c1`, the z-score amounted to 2.75. Then `Cc1ccc(-c2nn(CC(=O)Nc3cccnc3)c(=O)c3ccccc23)cc1`, with -0.291; and `Cc1ccccc1CCN(C(=O)Cn1nnc2ccccc21)C(C(=O)NC(C)(C)C)c1ccsc1` (stereo unspecified), with 0.0716; and `Cc1ccccc1NC(=O)CNc1ccc(Cl)c(C(F)(F)F)c1`, with -0.365. The result for `Cc1ccc(S(=O)(=O)NCc2c(-c3ccccc3)c3cc(Cl)ccc3[nH]c2=O)cc1` reads -0.178; that for `Cc1nc(=O)c(-c2ccccc2)c(C)n1-c1ccc(O)cc1`, -1.56; that for `CCOC(=O)c1cccc(NS(=O)(=O)c2c(C)[nH]c(=O)[nH]c2=O)c1`, -0.0134. The result for `Cc1sc2ncnc(SCC(=O)NC3CC3)c2c1C` reads 0.845; that for `CCNS(=O)(=O)c1cc(S(C)(=O)=O)ccc1Cl`, 8.32 (active); that for `CCCCC(=O)Nc1ccc(NC(=O)C2CC2)nc1`, 0.252. As for `OCCNCCCOc1ccc(Cl)cc1Br`, the z-score was 0.496.

As to `C/C(CC(=O)Nc1ccccc1-c1ccccc1)=N\NC(=O)COc1ccc(C)cc1Br`, the z-score was 0.458.

In the case of `C/C(=N/Nc1ccc(F)cc1)c1ccc(Cl)s1`, the z-score was 0.13. Then `COCCCNCCOCCSc1ccc(Cl)cc1`, with 0.918. `CCC1CCCCN1Cc1ccc(OC)c(C)c1C` (stereo unspecified) had a z-score of 0.363. The molecule `Cc1csc(NC(=O)Cc2c[nH]c3ccccc23)n1` displayed a z-score of -0.137. Then `COc1cccc(Nc2cc(C)nc3ccccc23)c1`, with 2.53; and `CCn1cnc2sc(C(=O)Nc3ccc4c(c3)OCO4)c(C)c2c1=O`, with -0.145. The result for `CCC1Cc2c(nc3c4c(nc(N5CCOCC5)c(C#N)c24)NC(C)=N3)O1` (stereo unspecified) reads -0.387; that for `COc1ccc2nc(/N=C/c3c(C)[nH]n(-c4ccc(C)cc4)c3=O)sc2c1`, 9.39 (active); that for `COc1ccccc1/C=C/C(=O)NCC(=O)N/N=C/c1cccnc1`, 0.376.

In the case of `O=C(NCc1ccc(-c2nc3ccccc3s2)cc1)c1ccco1`, the z-score was determined as -0.111. Molecule `O=C(Oc1ccccc1)c1cc2ccccc2o1` returned a z-score of 2.68.

In turn, `Cc1ccc(-c2n[nH]c(=S)n2/N=C/c2ccc(C)s2)cc1` yielded a z-score of 2.29. The result for `CCOC(=O)c1ccc(NC(=S)N2CCSC2c2ccc(Br)cc2)cc1` (stereo unspecified) reads 0.308.

Take `Cc1ccc(OCC(=O)N/N=C/c2cccn2C)cc1`: the z-score is 1.01.

`CC(C)NS(=O)(=O)c1ccc(OCC(=O)Nc2ccc3c(c2)OCO3)c(Cl)c1`: the z-score is 3.09 (active). Then `Cc1ccccc1C(=O)Oc1ccc(Br)cc1C(=S)N1CCCC1`, with -0.342. For the molecule `Cc1oncc1C(=S)Nc1ccccc1`, the z-score was 12.4 (active). Then `Cc1sc2ncnc(SCC(=O)NCC(C)C)c2c1C`, with -0.208; and `CC(C)n1c(N2CCN(CC(=O)NCc3cccs3)CC2)nc2ccccc21`, with -0.0505; and `COc1ccc(CNC(=O)C2CCCN(c3nc4ccccc4o3)C2)c(OC)c1` (stereo unspecified), with 0.18.

Regarding `CCCOc1ccc(C(=O)N2CCCC2)cc1OC`, the z-score is -0.411.

In the case of `CC(=O)c1ccc(OCCCC(=O)Nc2ccc(C)c(S(=O)(=O)N(C)C)c2)cc1`, the z-score was 0.136. The result for `COC(=O)CSc1n[nH]c(-c2ccncc2)n1` reads 0.0349. The result for `Cc1ccccc1C(=O)Nc1ccccc1C(=O)N/N=C\c1ccco1` reads 5.6 (active); that for `COc1ccc(C(CCNCc2ccccc2F)c2ccc(F)cc2)cc1` (stereo unspecified), 3.61 (active); that for `N=c1c2c(-c3ccccc3)c(-c3ccccc3)n(Cc3ccco3)c2ncn1CCO`, 0.759.

Regarding `CCCN1CNC(=S)N(CC2CCCO2)C1` (stereo unspecified), the z-score was 0.136.

On to `CCOC(=O)c1c(-c2ccc(C)o2)csc1NC(=O)COC(=O)c1cccs1`, for which the z-score was 0.191. As to `COc1ccc(O)c(/C=N\NC(=O)CCn2nnc3ccccc32)c1`, the z-score is -0.125. Then `CCCCN(CC)CCCNC(=O)c1cc2c(=O)n(C)c3ccccc3c2n1C`, with 2.54; and `CC(C)=C1SC(N2CCN(c3cccc(C(F)(F)F)c3)CC2)=NC1=O`, with -0.205; and `O=C(CNC(=S)NC(=O)c1ccccc1)c1ccccc1`, with 0.079. In the case of `COc1ccccc1C(OC(=O)c1cccs1)C(=O)NCC1CCCO1` (stereo unspecified), the z-score is -0.383. As to `CCOC(=O)Cc1csc(NC(=S)NC(=O)c2ccc([N+](=O)[O-])cc2)n1`, the z-score is 1.72.
